The campaign covered roughly 52,000 sequences. About 210 (0.4%) were called active.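 Rule for the calls: active = gene whose silencing raises cell survival under the drug, median off-target-corrected z-score across its silencing RNAs 2 or more; inactive = the rest.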 Shown is part of a subset that was picked to be rich in actives.

A short description of this test: Resistance to Poly (ADP-Ribose) Polymerase inhibitor: Gene Identification via Genome-wide siRNA Screen. The settings on record: mouse BRCA2 R2336H ES cells, olaparib, CellTiter-Glo viability; active compounds read high. The procedure, abridged: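 Genome-wide siRNA screen (3 siRNAs/gene, 20 nM) in mouse ES cells carrying hypomorphic BRCA2 R2336H; olaparib 500 nM added 48 h post-transfection, CellTiter-Glo viability 72 h later. Normalized to plate-median negative control; MAD z-scores, gene median, seed-adjusted.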
On the technique in general: In ATP-based viability assays light output follows the ATP content of the culture.
With “CGCAGAAGCUAAUAAACAGTT against Psmb6”, the z-score was -1.52 (inactive).

Consider “GCCCUUUGGAUAACAGUGATT against Sufu”, for which the z-score is -0.968 (inactive). For the sequence GCUUAGACUCACCAAAGGCTT against Gpr26, the z-score was 1.11 (inactive). With GCUCUCAUUAGCAUUAUCGTT against Gria1, the z-score was -0.366 (active). With GGAAAAGGAGGUGGUACUGTT against Agc1 the figure was 0.55 (inactive); with GGGCUACAGCAUGUAUGAGTT against BC057627, 2.38 (active); with CCAUCUGAUUUCUUUCCAGTT against MGC78233, -0.642 (inactive).

Take “CCAAAUACGACUUACGAAATT against Ncam2”: the z-score was 0.897 (inactive). Take GGUAUCAAGUGCAGAAUGUTT against Slc37a1: the z-score was 1.99 (active).

Turning to CGAAGGACAAAAUAUCAGCTT against 4930517G15Rik, the z-score is -0.16 (inactive).

GGAGCUCAGAUGCAAUGAGTT against Zfp393: the z-score is -0.714 (inactive). With “GGUAUCUUCAAGUACAUGATT against BC011426” the figure was 0.138 (inactive); with “CCCUCUUUAUCGUCUGUGATT against Gpha2”, -0.468 (inactive); with GGAGCUAAGACAGUUUGGATT against BC022133, -1.16 (inactive). Take GGAUGAAAAAUACUGGUGUTT against Ugt8: the z-score is 3.17 (inactive). With GGGAGAGUCAAAAAAAGAUTT against Khdrbs1 the figure was 2.83 (active).

For the sequence CGCGGGAUGAAGGAUAUAATT against LOC432589, the z-score is -2.23 (inactive).

For the sequence GGAUGAUUUCCAGAGAGUATT against Rdh5, the z-score was -1.33 (inactive). Consider GGCAUAAAGUUGUUUACAGTT against 3110006P09Rik, for which the z-score was 3.24 (active).

In the case of GGCCUCCAGAAACAACUCGTT against Ndst2, the z-score was 1.44 (inactive). With GGACUUCAUCAAAGUCUUATT against Cyp11a1 the figure was -1.45 (inactive). With GAAGAUCCACUUCAUCGCCTT against Psmb10 the figure was -1.82 (inactive); with GGAAUUUUAGCGGAUGAUATT against Smarca3, 1.54 (active); with GGAUGUCAGCUGGUGGUUATT against Tmprss6, -0.447 (inactive). With GGAUAUUGAACACUUCUUGTT against D330017J20Rik the figure was 1.25 (inactive); with GGACAUAAGUGACAGACAUTT against Chrnb2, -1.32 (active). Regarding GCCUCAGAAAAACAUCUAUTT against BC008103, the z-score is 2.16 (inactive). With GGGAUGCUUUUGGCCCAAATT against 1110008J03Rik the figure was -0.285 (inactive). With “CUGUAAGGCGGAUAAGACCTT against 2610017I09Rik” the figure was -0.52 (inactive); with GGCAGAAGCAAUGAACUAUTT against Npm1, 3.59 (active); with GGAUCUUGAAGACCAAAAATT against 9030409G11Rik, -0.527 (inactive). For the sequence CCUCGUUCAUACGACAGAATT against BC062951, the z-score is -0.447 (inactive). On to CCGGUUGCUAGGCUAAACATT against Wdr68, for which the z-score was -3.25 (inactive). GCGGCAUAUGCCUACUCUUTT against Slc6a12: the z-score was -1.46 (active).

With “GCUGUUGCUGGCUAUUCUGTT against 5730409G15Rik”, the z-score is 0.298 (inactive).

As for GCGGAUUUAGUGGCUGGCUTT against Opn5, the z-score was -2.04 (inactive). With CCUGAGAACAUUUUAAUCATT against Tas2r116 the figure was -0.685 (inactive); with CCGGCAACAUGCGUGAAUUTT against Trpv4, -0.769 (inactive). With GGUGCCUGACCAAAAAGGATT against A830094I09Rik the figure was 2.67 (active); with GGGCAUAGAGUCUCAAACUTT against Ptger1, 0.492 (inactive).

As for GGGAUCAUUAAACUUUUCCTT against Taf11, the z-score was 0.894 (inactive). With “GGAGGAGAGGUACAAACGGTT against Cxxc1” the figure was -1.2 (inactive); with “GCCAGUGCACUCCUCUUUUTT against Mmrp19”, 0.352 (inactive); with GGAUGAUGAGAGAAACAAATT against Jak1, 2.1 (active). With “GGGUAGACAGAAAGCCUUUTT against Olfr111” the figure was -0.573 (inactive); with GCAGGUUAAGUAGCUGACATT against Dnclic2, -1.28 (inactive). With GCUUAUGAUGAACAAGCCCTT against Aplra1 the figure was 0.51 (inactive); with CCAUGCAUCUAAGUCUCGATT against Trpm3, 1.35 (inactive); with GGCUGUGGACUUUUGUAAUTT against 3110002H16Rik, 0.704 (inactive). Consider GAGCCUUCUAAGUCUGCACTT against Hist1h2bb, for which the z-score was 0.996 (inactive). With CCUUGUACACGGAUUGAAUTT against Itga6 the figure was 2.44 (active); with GGAAAAUUGAGAUUUCUGCTT against 1110003E01Rik, 1.52 (inactive).

As to “CCUGAAAAAAUUUAUCGCCTT against Rnf3”, the z-score is -0.169 (inactive).

Consider “GGCUAAUGUGCUCUCUCAUTT against Olfr644”, for which the z-score is 1.28 (inactive). GGCCAAUGAUGAUAACAAATT against Catnd2: the z-score is 0.564 (inactive).

In the case of “GGCUAUAUCAAUGAAUUUGTT against Polr3b”, the z-score is 0.129 (inactive). Consider “GGGAUUUUCUGUGUAUCUUTT against D5Ertd33e”, for which the z-score is -0.0623 (inactive). For the sequence GGAGACAGUAAUAGCUCAUTT against Trp53bp1, the z-score is 2.14 (active). For GGUCGGAAGAAUCUAAAGGTT against Dmp1, the z-score was 0.0661 (inactive).

Take “GGUAGAGGUUAAGACGAUCTT against C330023D02Rik”: the z-score was -0.997 (inactive). With “GGAUGCUCUCUUAAAUGGATT against AI595338” the figure was -0.0806 (inactive); with GGGUGUAUUCUGCUUUGUATT against 2600013N14Rik, -1.3 (inactive). With GGACAUCCAUUCAAGGCCUTT against Rtn3 the figure was 1.05 (inactive); with GCAACACAUUUGAACCACUTT against Usp15, 2.9 (active); with GCACCCGGCACUAGAAAAATT against Shoc2, 0.638 (inactive). On to GGACAAGGAUGCAAUUAUCTT against 4833427G06Rik, for which the z-score is -2.12 (inactive). With GGACUUUUGGAUAACUUAGTT against 1200008A14Rik the figure was -0.788 (inactive).

The record behind these values is PubChem BioAssay AID1347423 (Functional Genomics Laboratory (NCATS/FGL), 2020).
